In PubChem BioAssay (NCATS):
Records with an inconclusive call do not appear. A number with no mark means an inactive call. Activity calls are given as the source filed them. Calls come from the whole dose curve; as a rule, active = well fitted cell-killing curve with a large enough effect; inconclusive = small, poorly fitted or top-dose-only effect, or effect the other way; inactive = no such curve, though single readings can be large or run the other way.

test: Quantitative High-Throughput drug screen in 47 multiple myeloma cell lines against the NCATS MIPE library collection: OPM2_DSMZ cell viability assay (AID 1919872); conditions: OPM2 myeloma viability, CellTiter-Glo ATP luminescence, 48 h; series mostly up to 45.8 µM; viability (% of DMSO): at the top concentration; note: nearly all actives have a fitted effect of over 30% in size
Procedure, shortened: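 Primary qHTS used for cherry-picking: cells at 500/well, library compounds for 48 h (37C, 5% CO2), luminescent ATP assay.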
Potency is the fitted concentration of half-maximal effect.

Compound	viability (% of DMSO)	Potency
CC1C(=O)OC2C(O)C34C5CC(C(C)(C)C)C36C(OC(=O)C6O)OC4(C(=O)O5)C12O (stereo not given)	103%	–
C[C@@H](NC(=O)c1ncnc(N)c1Cl)c1ncc(C(=O)Nc2cc(C(F)(F)F)c(Cl)cn2)s1	–	9.35 µM (active)
C[C@@H](O)[C@H]1C(=O)N2C(C(=O)OCOC(=O)C(C)(C)C)=C(SC3CN(C4=NCCS4)C3)[C@H](C)[C@H]12	93.1%	–
CN(C)CC[C@H](CSc1ccccc1)Nc1ccc(S(=O)(=O)NC(=O)c2ccc(N3CCN(Cc4ccccc4-c4ccc(Cl)cc4)CC3)cc2)cc1[N+](=O)[O-]	–	16.6 µM (active)
C[C@@H]1C[C@H]2[C@@H]3CCC4=CC(=O)C=C[C@]4(C)[C@@]3(F)[C@@H](O)C[C@]2(C)[C@@]1(O)C(=O)CO	100%	–
C[C@]12C=CC(=O)C=C1CC[C@@H]1[C@@H]2[C@@H](O)C[C@@]2(C)[C@@H]1CC[C@]2(O)C(=O)CO	91%	–
CN1CCN2c3ncccc3Cc3ccccc3C2C1 (stereo not given)	109%	–
N#CC(c1ccnc(NCCc2cccnc2)n1)c1nc2ccccc2s1 (stereo not given)	–	26.4 µM (active)
CN1[C@H]2CC[C@H]1CC(OC(=O)c1c[nH]c3ccccc13)C2 (stereo not given in full)	95.8%	–
Cc1cnc(-c2cc(N3CCN(C(=O)CCS(C)(=O)=O)CC3)ncc2Cl)c(C)c1	102%	–
CN[C@@H]1[C@@H](O)[C@@H](O[C@@H]2[C@@H](O)[C@H](O[C@H]3O[C@H](CN)[C@@H](O)[C@H](O)[C@@H]3O)[C@@H](N)C[C@@H]2NC(=O)[C@@H](O)CN)OC[C@]1(C)O	90.2%	–
NC(=O)c1ccc(N(C(N)=O)c2c(F)cccc2F)nc1-c1ccc(F)cc1F	94.9%	–
CCC[C@H](Nc1nc(-c2ccc(NC(=O)NCC)c(OC)c2)ncc1C)c1cccnc1	–	0.0083 µM (active)
NS(=O)(=O)c1cc(Cl)c(Cl)c(S(N)(=O)=O)c1	91%	–
CCN(CC)CCCCNc1nc2cc(Cl)c(Cl)cc2nc1-c1ccc(-c2cccs2)s1	–	10.5 µM (active)
CO[C@H]1/C=C\O[C@@]2(C)Oc3c(C)c(O)c4c(O)c(c(C=NN5CCN(C6CCCC6)CC5)c(O)c4c3C2=O)NC(=O)C(C)=CC=C[C@H](C)[C@H](O)[C@@H](C)[C@@H](O)[C@@H](C)[C@H](OC(C)=O)[C@H]1C	–	14.8 µM (active)
CC1(C)[C@H]2CC[C@]3(C)[C@@H](C(=O)C=C4[C@@H]5C[C@@](C)(C(=O)O)CC[C@]5(C)CC[C@]43C)[C@@]2(C)CC[C@@H]1O	96.6%	–
Cc1ccccc1-n1c(Cn2nc(-c3cccc(O)c3)c3c(N)ncnc32)nc2cccc(C)c2c1=O	–	8.33 µM (active)
O=C(NCCCCN1CCOCC1)c1cc2ccccc2o1	102%	–
Cc1[nH]c(C=C2C(=O)Nc3ccc(S(=O)(=O)N(C)c4cccc(Cl)c4)cc32)c(C)c1C(=O)N1CCN(C)CC1	–	20.9 µM (active)
N[C@@H](CC(=O)N1CCn2c(nnc2C(F)(F)F)C1)Cc1cc(F)c(F)cc1F	110%	–
O=C(Nc1ccc(OC(F)(F)F)cc1)c1sccc1NCc1ccnc2ccccc12	–	18.7 µM (active)
COc1ccnc(CS(=O)c2nc3ccc(OC(F)F)cc3[nH]2)c1OC (stereo not given)	131%	–
CN1c2ccccc2C(=O)N2CCc3c([nH]c4ccccc34)C21 (stereo not given)	90.5%	–
CCOC(=O)N1CCN([N+]([O-])=NOc2cc(ON=[N+]([O-])N3CCN(C(=O)OCC)CC3)c([N+](=O)[O-])cc2[N+](=O)[O-])CC1	–	18.7 µM (active)
